Screening results deposited in PubChem by National Center for Advancing Translational Sciences (NCATS).
ATXN2 expr inh – reduces ATXN2 reporter expression in HEK-293 cells; HEK-293 ATXN2-luciferase reporter, luminescence, 24 h; Potency, µM (top dose mostly 57 µM), for the others: top-dose activity change, negative = inhibition, actives largely listed as inhibitors; actives 0.72% (n = 360,000); AID 1745845; also: % is scaled to controls: 0 for no effect and ±100 for the full control effect; nearly all actives have a fitted effect of over 55% in size
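ATXN2-luciferase reporter cells (luciferase flanked by upstream and downstream ATXN2 gene portions) were treated 24 h at 37 °C with compounds at up to 57 uM. SteadyGlo luminescence gave expression; GF-AFC fluorescence gave viability.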
S2 tox – cell viability loss in ATXN counter-screen; S2 cells (HEK-293 line with an ATXN2-luciferase reporter) viability, CellTiter-Fluor protease fluorescence, 24 h; Potency, µM (top dose mostly 56.7 µM), hits mostly cytotoxic; actives 0.49% (n = 400,000); also: nearly all actives have a fitted effect of over 40% in size
TGFb inhibitor – inhibitors of TGF-b signaling; HepG2 CAGA-GFP TGF-b/SMAD3 reporter, GFP fluorescence, 18 h; TGF-beta stimulated, 500 pg/mL final; Potency, µM (titrated, usually from 46.1 µM), for the others: at the top dose activity, negative = inhibition, actives largely listed as inhibitors; actives 1.2% (n = 410,000); also: % is scaled to controls: 0 for no effect and ±100 for the full control effect; nearly all actives have a fitted effect of over 65% in size
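GFP signal (ex488/em500-530) from TGF-beta-stimulated HEPG2 CAGA-GFP cells, 500 pg/mL final, 18 h at 37 degrees C in DMEM plus 1% FBS, normalized to unstimulated and DMSO-stimulated controls.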
HepG2 viability – HepG2 cytotoxicity, counter-screen for TGF-b inhibitors. HepG2 CAGA-GFP viability, ATP luminescence, 18 h. Potency, µM (doses to about 46.1 µM), for the others: at the top dose activity change, negative = cytotoxicity, most hits filed as cytotoxic. actives 0.76% (n = 410,000)
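CellTiter-Glo luminescence gave cytotoxicity after 18 hours at 37 degrees C. The cells were HepG2 CAGA-GFP in 1% FBS DMEM, stimulated with 500 pg/mL TGF-beta after compound addition. %Activity was normalised to no-cell wells (complete cell-killing) and DMSO (no toxicity), and curves were fitted and classified.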
HT1080 IDH1KD tx – HT-1080 IDH1 knockdown cell toxicity (counter line). HT-1080 IDH1 knockdown viability, ATP luminescence, 48 h. Potency, µM (titrated, usually from 46.1 µM), for inactives: at the top dose activity, negative = toxicity, actives largely listed as cytotoxic. actives 2% (n = 360,000). AID 686971;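 also: 0% = DMSO wells and -100% = cell-free medium wells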
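Knockdown cells (IDH1KD HT-1080) received compounds 2 h after plating at 750 cells/well and were kept 48 h at 37 °C in 5% FBS RPMI. A CellTiter-Glo luminescence read gave % activity for curve fitting.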
HT1080-NT tox – kills 2HG-producing HT-1080-NT fibrosarcoma cells | HT-1080-NT fibrosarcoma viability, CellTiter-Glo ATP luminescence, 48 h | Potency, µM (top dose mostly 46.1 µM), for the others: at the highest dose activity, negative = less viability, most hits filed as cytotoxic | actives 1.6% (n = 360,000) | AID 686970;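 also: NT is the 2HG producing partner of a matched IDH1 knockdown line; 0% = DMSO-treated cells and -100% = media-only wells without cells; nearly all actives have a fitted effect of over 55% in size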
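750 cells/well, RPMI + 5% FBS; 2 h settle, compound pin-transfer, 48 h at 37 degrees C. CellTiter-Glo 10 min RT, luminescence. Normalized to DMSO and media-only wells.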
Starred values were filed as active, the others as inactive. Hits are enriched below; roughly 3.9% of the tested compounds scored in any of these assays. Calls follow the shape of the dose curve; as a rule, active = well fitted curve in the direction sought with a large enough effect; inconclusive = small, poorly fitted or top-dose-only effect, or another doubt; inactive = no such curve, though single readings can be large; an effect the other way counts as inactive or inconclusive. Potency is read from the fitted curve at half-maximal effect.

How did O=[N+]([O-])c1cc([N+](=O)[O-])c2cc3ccccc3nc2c1 do in these assays?
ATXN2 expr inh: 18%; S2 tox: inconclusive; TGFb inhibitor: inconclusive; HepG2 viability: -2%; HT1080 IDH1KD tx: 4.6µM*; HT1080-NT tox: 16µM*

What do the screens show for `CC(C)c1nnc(NC(=O)c2nc(S(=O)(=O)Cc3ccccc3)ncc2Cl)s1`?
ATXN2 expr inh: inconclusive; S2 tox: inconclusive; TGFb inhibitor: inconclusive; HepG2 viability: inactive; HT1080 IDH1KD tx: 6.5µM*; HT1080-NT tox: 7.3µM*

How did ClCc1nc2ccccc2c2ccccc12 do in these assays?
ATXN2 expr inh: 0%; S2 tox: inconclusive; TGFb inhibitor: inconclusive; HepG2 viability: -7%; HT1080 IDH1KD tx: 18µM*; HT1080-NT tox: 5.8µM*

What do the screens show for `C/C(=N\NC(=O)c1cccc(Cl)c1)C1C(=O)c2ccccc2C1=O`?
ATXN2 expr inh: 55%; S2 tox: inconclusive; TGFb inhibitor: -25%; HepG2 viability: -80%; HT1080 IDH1KD tx: 8.2µM*; HT1080-NT tox: 13µM*

Results for COc1ccc(-c2nnc(NC(=O)c3ccc(F)cc3)o2)cc1 ?
ATXN2 expr inh: -15%; S2 tox: 20µM*; TGFb inhibitor: inconclusive; HepG2 viability: -19%; HT1080 IDH1KD tx: inconclusive; HT1080-NT tox: -7%

How did CCC(C(=O)N1CCN(c2cc(Cl)ccc2C)CC1)n1nc(C)n2c(cc3occc32)c1=O (stereo unspecified) do in these assays?
ATXN2 expr inh: inconclusive; S2 tox: inconclusive; TGFb inhibitor: inconclusive; HepG2 viability: -29%

Results for CC(=O)Nc1cccc(NC(=O)/C=C/c2ccc(S(=O)(=O)N3CCOCC3)cc2)c1 ?
ATXN2 expr inh: -4%; S2 tox: inactive; TGFb inhibitor: -13%; HepG2 viability: -14%; HT1080 IDH1KD tx: -4%; HT1080-NT tox: -6%

Results for Cc1ccc(CSc2nc3ccccc3cc2C=O)cc1 ?
ATXN2 expr inh: -1%; S2 tox: inactive; TGFb inhibitor: inconclusive; HepG2 viability: 5%; HT1080 IDH1KD tx: 6.5µM*; HT1080-NT tox: 5.8µM*

What do the screens show for `Cc1cc(Nc2cccc(Cl)c2)nc2ccc(NC(=O)c3cncc(Br)c3)cc12`?
ATXN2 expr inh: inconclusive; TGFb inhibitor: inconclusive; HepG2 viability: -39%

Results for Cc1[nH]c(C(=O)N/N=C/c2ccc(C(=O)O)cc2)c(C)c1C(=O)N/N=C/c1ccc(C(=O)O)cc1 ?
ATXN2 expr inh: -11%; S2 tox: inactive; TGFb inhibitor: 5%; HepG2 viability: 3%; HT1080 IDH1KD tx: 1%; HT1080-NT tox: 1%

What do the screens show for `CSc1cccc(-n2nnc(-c3nsc(NC(=O)c4cccs4)n3)c2C)c1`?
TGFb inhibitor: inconclusive; HepG2 viability: -57%

How did O=C(Nc1ccc2nn(-c3ccc(F)cc3)nc2c1)c1cccc2c(Cl)cccc12 do in these assays?
ATXN2 expr inh: 0%; S2 tox: inactive; TGFb inhibitor: 6%; HepG2 viability: 2%

What do the screens show for `Cc1nc2cc(NC(=O)[C@@H]3C[C@@H](Sc4ccccn4)CN3Cc3ccccc3F)ccc2s1`?
S2 tox: inactive

What do the screens show for `CN(CC(=O)Nc1ccc(Cl)c(C(F)(F)F)c1)C(=O)COc1cccc2cccnc12`?
S2 tox: inactive; TGFb inhibitor: -5%; HepG2 viability: -27%; HT1080 IDH1KD tx: -6%; HT1080-NT tox: -2%

What do the screens show for `O=C(CCl)Nc1cn(-c2ccccc2)nc1-c1ccccc1`?
S2 tox: 8.9µM*; TGFb inhibitor: inconclusive; HepG2 viability: 22µM*; HT1080 IDH1KD tx: -29%; HT1080-NT tox: inconclusive
